Source: PubChem BioAssay (EPA / NIEHS)
Activity calls are given as the source filed them. The calls were made as follows: active = hit-call score of the fitted dose curve at least 0.9, where 1 is the maximum; inactive = score below 0.9.

What was measured:
[1] = read-out: Matrix Metallopeptidase 1 (MMP1), MMP1 (gene 4312); test: BSK_BE3C_MMP1: BioMAP Diversity Plus: BE3C Assay for Matrix Metallopeptidase 1 (MMP1) Biomarker Activity (AID 2283024); conditions: primary human bronchial epithelial cells; actives raise or lower the signal
Method in brief: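 In this multiplexed primary-cell system, human bronchial epithelium received chemicals for 24 h before an ELISA for MMP1. Values reflect bidirectional fits normalised to the DMSO baseline.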

[2] = BSK_3C_Vis: BioMAP Diversity Plus: 3C Assay for Morphology Visualization (AID 2283025); conditions: primary human endothelial cells (HUVEC);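 also: fitted both ways so gain or loss versus DMSO counts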;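 as to AC50: light microscopy image of cell morphology used as background control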
Method in brief: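 Light-microscopy morphology readout, 24 h exposure, human primary umbilical vein endothelium; analysed relative to DMSO with bidirectional fitting.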

[3] = read-out: Pselectin, SELP (gene 6403); test: BSK_4H_Pselectin: BioMAP Diversity Plus: 4H Assay for Pselectin Biomarker Activity (AID 2283026); conditions: primary human endothelial cells (HUVEC); actives raise or lower the signal
Method in brief: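 Bidirectional fits against DMSO gave the endpoint. Cells: primary human umbilical vein endothelium, chemical-treated for 24 h before ELISA detection of P-selectin.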

[4] = BSK_4H_SRB: Viability Assessment in the BioMAP Diversity Plus: 4H Assay (AID 2283027); conditions: primary human endothelial cells (HUVEC);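 also: cells exposed to compound for 24 h before staining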
Method in brief: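 Cytotoxicity readout: sulforhodamine B (0.1%) staining of total protein after 10% TCA fixation, measured at 560 nm in human umbilical vein endothelium at 24 h. DMSO set the baseline; fitting was bidirectional.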

[5] = BSK_BE3C_SRB: Viability Assessment in the BioMAP Diversity Plus: BE3C Assay (AID 2283028); conditions: primary human bronchial epithelial cells
Method in brief: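 Cytotoxicity read-out: SRB (0.1%) staining of TCA-fixed (10%) human lung bronchial epithelial cells, absorbance 560 nm, 24 h post-dosing. Curves fitted both directions relative to DMSO.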

[6] = read-out: Thrombomodulin, THBD (gene 7056); test: BSK_3C_Thrombomodulin: BioMAP Diversity Plus: 3C Assay for Thrombomodulin Biomarker Activity (AID 2283029); conditions: primary human endothelial cells (HUVEC); actives raise or lower the signal
Method in brief: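 In a multiplexed primary-cell system, human umbilical vein endothelium received chemical and was assayed 24 h later for thrombomodulin by ELISA. Parallel cultures were SRB-stained (0.1% SRB after 10% TCA fixation, read at 560 nm) to flag cytotoxicity.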

[7] = read-out: Urokinase-type plasminogen activator receptor (uPAR), PLAUR (gene 5329); test: BSK_4H_uPAR: BioMAP Diversity Plus: 4H Assay for Urokinase-type plasminogen activator receptor (uPAR) Biomarker Activity (AID 2283030); conditions: primary human endothelial cells (HUVEC); actives raise or lower the signal
Method in brief: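 uPAR level read by ELISA on HUVEC cultures (BioMAP 4H) 24 h post-dosing, analyzed for gain or loss relative to DMSO. Parallel SRB staining assessed overt cytotoxicity.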

[8] = read-out: Vascular endothelial growth factor receptor 2 (Homo sapiens) (UniProt P35968); test: BSK_4H_VEGFRII: BioMAP Diversity Plus: 4H Assay for Vascular endothelial growth factor receptor 2 (VEGFR2) Biomarker Activity (AID 2283031); conditions: primary human endothelial cells (HUVEC); actives raise or lower the signal
Method in brief: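 Measured by ELISA after 24 h of compound treatment: VEGFR2 on primary human umbilical vein endothelial cells, fitted in both directions relative to DMSO. Parallel cultures received SRB staining (560 nm) for overt cytotoxicity.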

[9] = read-out: Human Leukocyte Antigen - DR isotype (HLADR), HLA-DRA (gene 3122); test: BSK_BE3C_HLADR: BioMAP Diversity Plus: BE3C Assay for Human Leukocyte Antigen - DR isotype (HLADR) Biomarker Activity (AID 2283032); conditions: primary human bronchial epithelial cells; actives raise or lower the signal
Method in brief: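 BioMAP BE3C format: human bronchial epithelium, 24 h compound treatment, ELISA detection of HLA-DR, with bidirectional analysis relative to DMSO.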

[10] = read-out: Vascular cell adhesion molecule 1 (VCAM1), VCAM1 (gene 7412); test: BSK_4H_VCAM1: BioMAP Diversity Plus: 4H Assay for Vascular cell adhesion molecule 1 (VCAM1) Biomarker Activity (AID 2283033); conditions: primary human endothelial cells (HUVEC); actives raise or lower the signal
Method in brief: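 In this human endothelial (HUVEC) system, biomarker ELISA was run 24 h after compound addition, and total protein in parallel wells was assessed by SRB at 560 nm; DMSO served as negative control.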

[11] = read-out: Interferon-gamma inducible Protein 10 (IP10), CXCL10 (gene 3627); test: BSK_BE3C_IP10: BioMAP Diversity Plus: BE3C Assay for Interferon-gamma inducible Protein 10 (IP10) Biomarker Activity (AID 2283034); conditions: primary human bronchial epithelial cells; actives raise or lower the signal
Method in brief: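 BE3C cells (human bronchial epithelial, primary); 24 h exposure; ELISA for IP-10; DMSO-referenced bidirectional fit.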

[12] = read-out: Monokine induced gamma interferon (MIG), CXCL9 (gene 4283); test: BSK_BE3C_MIG: BioMAP Diversity Plus: BE3C Assay for Monokine induced gamma interferon (MIG) Biomarker Activity (AID 2283035); conditions: primary human bronchial epithelial cells; actives raise or lower the signal;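 also: MIG protein measured by ELISA in BE3C cultures after 24 h of dosing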
Method in brief: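 hu bronchial epithelial 1° cells, 24 h cpd; MIG by ELISA; bidirectional fit, DMSO = baseline.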

[13] = read-out: Plasminogen activator inhibitor-1 (PAI1), SERPINE1 (gene 5054); test: BSK_BE3C_PAI1: BioMAP Diversity Plus: BE3C Assay for Plasminogen activator inhibitor-1 (PAI1) Biomarker Activity (AID 2283037); conditions: primary human bronchial epithelial cells; actives raise or lower the signal
Method in brief: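 In this multiplexed primary-cell system, bronchial epithelial cells receive test chemical and are sampled at 24 h. PAI-1 is read by ELISA, with DMSO serving as negative control for bidirectional fitting.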

[14] = read-out: urokinase plasminogen activator (uPA), PLAU (gene 5328); test: BSK_BE3C_uPA: BioMAP Diversity Plus: BE3C Assay for urokinase plasminogen activator (uPA) Biomarker Activity (AID 2283038); conditions: primary human bronchial epithelial cells; actives raise or lower the signal;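 also: uPA protein level quantified by ELISA in cell cultures; uPA read one day after compound addition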
Method in brief: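 ELISA for uPA on human primary bronchial epithelial cultures 24 h post-treatment, gain or loss against DMSO. Parallel SRB staining (0.1% after 10% TCA fixation, 560 nm) assessed overt cytotoxicity.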

[15] = read-out: Urokinase-type plasminogen activator receptor (uPAR), PLAUR (gene 5329); test: BSK_BE3C_uPAR: BioMAP Diversity Plus: BE3C Assay for Urokinase-type plasminogen activator receptor (uPAR) Biomarker Activity (AID 2283039); conditions: primary human bronchial epithelial cells; actives raise or lower the signal;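 also: uPAR protein level measured by ELISA on the cells; cells exposed to compound for one day before measurement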
Method in brief: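 Chemically treated human bronchial epithelial cells (lung primary) are assayed for uPAR by ELISA after 24 h, with data fitted in both directions using DMSO as negative control.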

[16] = read-out: Interleukin-6 (IL6), IL6 (gene 3569); test: BSK_CASM3C_IL6: BioMAP Diversity Plus: CASM3C Assay for Interleukin-6 (IL6) Biomarker Activity for (AID 2283040); conditions: primary human coronary artery smooth muscle cells; actives raise or lower the signal
[17] = read-out: Tissue plasminogen activator (tPA), PLAT (gene 5327); test: BSK_BE3C_tPA: BioMAP Diversity Plus: BE3C Assay for Tissue plasminogen activator (tPA) Biomarker Activity (AID 2283041); conditions: primary human bronchial epithelial cells; actives raise or lower the signal;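 also: tPA level quantified by ELISA one day after compound addition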
Method in brief: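 Using human lung primary bronchial epithelial cells, tPA was measured by ELISA 24 h after dosing; data fitted relative to DMSO.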

[18] = read-out: Interleukin-8 (IL8), CXCL8 (gene 3576); test: BSK_CASM3C_IL8: BioMAP Diversity Plus: CASM3C Assay for Interleukin-8 (IL8) Biomarker Activity (AID 2283042); conditions: primary human coronary artery smooth muscle cells; actives raise or lower the signal;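 also: IL-8 protein level quantified by ELISA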
[19] = read-out: Human Leukocyte Antigen - DR isotype (HLADR), HLA-DRA (gene 3122); test: BSK_CASM3C_HLADR: BioMAP Diversity Plus: CASM3C Assay for Human Leukocyte Antigen - DR isotype (HLADR) Biomarker Activity (AID 2283043); conditions: primary human coronary artery smooth muscle cells; actives raise or lower the signal;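 also: cell-surface HLA-DR protein level quantified by ELISA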
[20] = read-out: Transforming growth factor beta 1 (TGFb1), TGFB1 (gene 7040); test: BSK_BE3C_TGFb1: BioMAP Diversity Plus: BE3C Assay for Transforming growth factor beta 1 (TGFb1) Biomarker Activity (AID 2283036;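 also: TGF-b1 protein level measured by ELISA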); conditions: primary human bronchial epithelial cells; actives raise or lower the signal
Method in brief: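 TGF-b1 measured via ELISA, 24 h after chemical dosing of human bronchial epithelial cells (BE3C). Overt cytotoxicity assessed in parallel by SRB (0.1%, TCA-fixed, 560 nm); analysis bidirectional relative to DMSO.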

Measured: AC50

O=C1CCCO1
inactive: [1] | [3] | [4] | [5] | [6] | [7] | [8] | [9] | [10] | [11] | [12] | [13] | [14] | [15] | [16] | [17] | [18] | [19]
active: [2] 16.3 µM

Nc1ccc(Oc2ccc(N)cc2)cc1
inactive: [1] | [3] | [4] | [5] | [6] | [7] | [8] | [9] | [10] | [11] | [12] | [20] | [13] | [14] | [15] | [16] | [17] | [18] | [19]

Nc1ccc(Cl)cc1N
active: [1] 1.69 µM | [3] 1.11 µM | [6] 0.785 µM | [10] 2.74 µM
inactive: [4] | [5] | [7] | [8] | [9] | [11] | [12] | [20] | [13] | [14] | [15] | [16] | [17] | [18] | [19]

Oc1ccccc1Cl
inactive: [1] | [3] | [4] | [5] | [6] | [7] | [8] | [9] | [10] | [11] | [12] | [20] | [13] | [14] | [15] | [16] | [17] | [18] | [19]

CCCCCOC(=O)c1ccccc1C(=O)OCCCCC
active: [2] 39 µM | [3] 20 µM | [10] 18.5 µM
inactive: [1] | [4] | [5] | [6] | [7] | [8] | [9] | [11] | [12] | [13] | [14] | [15] | [16] | [17] | [18] | [19]

CCCCCCCCOC(=O)c1ccc(C(=O)OCCCCCCCC)c(C(=O)OCCCCCCCC)c1
inactive: [1] | [2] | [3] | [4] | [5] | [6] | [7] | [8] | [9] | [10] | [11] | [12] | [13] | [14] | [15] | [16] | [17] | [18] | [19]

[O-][Cl+]O
inactive: [1] | [2] | [3] | [4] | [5] | [6] | [7] | [9] | [10] | [11] | [12] | [20] | [13] | [14] | [15] | [16] | [17] | [18] | [19]
